Measured values published in PubChem BioAssay AID834 (PCMD, 2007).
Hit rate of the full screen: of about 85,000 compounds, about 120 (0.14%) were called active.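 The calls were made as follows: active = inhibition above 20%; inactive = inhibition below 20%.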 Only a selection was taken, and actives are over-represented in it overall.

assay: clotrimazole potentiators killing Candida biofilms, primary screen, with clotrimazole, Alamar Blue (AID 834);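 also: preformed 24 hr biofilms exposed to compound for 48 hr; 0% = biofilm without compound and 100% = blank killed by clotrimazole plus chlorhexidine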; settings: C. albicans biofilm + clotrimazole, at 6 µM, hits give high values

Row | SMILES | inhibition
1 | CCCc1nc2sc3c(c2c(=O)n1NC(=O)CCCl)CCCC3 | -7.02% (inactive)
2 | CCOc1ccccc1NC(=O)c1cccnc1 | 4.81% (inactive)
3 | CCOC(=O)C1CSC(CC(=O)Nc2ccc(OCC)cc2)C(=O)N1 (stereo unspecified) | 3.56% (inactive)
4 | Cc1cc(C)c(OCC(=O)N/N=C/c2ccco2)c(C)c1 | -5.16% (inactive)
5 | COCCNC(=O)COc1ccccc1C | 4.87% (inactive)
6 | CC(=O)NC1=NN(C(C)=O)C(C)(c2ccc(Cl)s2)S1 (stereo unspecified) | 6.61% (inactive)
7 | Cc1ccccc1CSCCNC(=O)c1ccc(Cl)c(S(=O)(=O)N2CCOCC2)c1 | 3.05% (inactive)
8 | CCn1nnnc1SCC(=O)c1ccc(C)cc1C | -2.31% (inactive)
9 | C=CCN(C(=O)Cn1ncc2c1-c1cc(C)ccc1OC2)c1ccccc1 | 3.48% (inactive)
10 | CCOCCn1c(C(C)C)nc2ccccc21 | 0.21% (inactive)
11 | Cc1ccc(S(=O)(=O)N(c2cccc(C)c2)C2CCS(=O)(=O)C2)cc1 (stereo unspecified) | 11.2% (inactive)
12 | CN(C)S(=O)(=O)c1ccc(N2CCCC2)c(C(=O)NCc2ccccc2)c1 | -0.61% (inactive)
13 | CC(C)OC(=O)c1c(NC(=O)c2ccco2)sc2c1CCCC2 | 4.89% (inactive)
14 | CCSc1nc(-c2ccc(OC)cc2)cc(-c2ccc(OC)cc2)c1C#N | 3.4% (inactive)
15 | Cc1cc(C(=O)OC(C)C(=O)Nc2cccc(S(=O)(=O)N3CCOCC3)c2)c(C)o1 (stereo unspecified) | 0.93% (inactive)
16 | FC(F)(F)c1cc(-c2ccco2)nc(NCc2ccc(Cl)cc2)n1 | -7.36% (inactive)
17 | CCOC(=O)/C(C#N)=C\c1c(C)cc(C)c(COC(C)=O)c1C | 5.54% (inactive)
18 | CC(C)(C)c1nc2ccccc2c(=O)n1N1C(=O)c2ccccc2C1=O | 1.87% (inactive)
19 | CCOC(=O)c1cnc(SCc2nc(N)nc(Nc3ccc(OC)cc3)n2)nc1N | 1.79% (inactive)
20 | OC(c1ccccc1)c1nccn1Cc1ccccc1 (stereo unspecified) | 6.12% (inactive)
21 | Cc1cccc(CCNS(=O)(=O)c2ccc(S(=O)(=O)NC3CCCC3)cc2)c1 | -0.29% (inactive)
22 | CCCc1nc(NCc2ccc3c(c2)OCO3)c2nnn(Cc3ccccc3Cl)c2n1 | 7.6% (inactive)
23 | Cc1ccc(CN(N=Nc2nonc2N)c2nonc2N)c(C)c1 | 1.82% (inactive)

Row | SMILES | inhibition
24 | O=C(NCCCn1ccnc1)Nc1ccc(Cl)cc1Cl | 8.78% (inactive)
25 | Clc1cccc(N=C2NN=C(c3ccc4c(c3)OCCO4)CS2)c1 | 1.81% (inactive)
26 | Cc1ccc(S(=O)(=O)NCC(C)NS(C)(=O)=O)cc1 (stereo unspecified) | 3.23% (inactive)
27 | Cc1cccc(N2CCN(C(=O)c3cnn4c(C(F)F)cc(-c5ccccc5)nc34)CC2)c1C | 7.54% (inactive)
28 | OC(COc1ccc2c(c1)CCC2)CN1CCN(c2cccc(Cl)c2)CC1 (stereo unspecified) | 3.52% (inactive)
29 | CC1=NN(C(C)C)C(=O)C1 | 9.86% (inactive)
30 | CCOc1cc(NC(=O)c2cnccn2)c(OCC)cc1NC(=O)c1ccc(C)cc1 | 10.1% (inactive)
31 | Cc1cccc(NC(=O)C2CC(=O)OC23CCCC3)c1 (stereo unspecified) | -0.65% (inactive)
32 | Cc1ccc(CCN2CC(C(=O)O)CC2=O)cc1 (stereo unspecified) | 2.77% (inactive)
33 | CCN(c1ccccc1)S(=O)(=O)c1ccc(C(=O)Nc2nccs2)cc1 | 2.15% (inactive)
34 | COCCNC(=O)Cn1cc(C(=O)c2cccs2)c2ccccc21 | -3% (inactive)
35 | CCOc1ccc(S(=O)(=O)NCCSc2ccccc2)cc1 | -7.35% (inactive)
36 | CCn1nccc1C(=O)Nc1ccc(Cl)c(Cl)c1 | 6.51% (inactive)
37 | COc1ccc(CNCCCO)cc1OC | 5.75% (inactive)
38 | CCCCNC(=O)C1CCCNC1=O (stereo unspecified) | 1.47% (inactive)
39 | Cc1nnc(SCc2nc3ccccc3nc2C)s1 | 5.78% (inactive)
40 | CCc1ccc(C2C(C#N)=C(N)Oc3n[nH]c(CC(=O)OC)c32)cc1 (stereo unspecified) | 8.34% (inactive)
41 | COc1ccccc1C(c1nnnn1C(C)(C)C)N1CCN(Cc2ccccc2)CC1 (stereo unspecified) | -0.02% (inactive)
42 | CCOc1ccccc1C(=O)NC1CC2CCCC(C1)N2Cc1ccccc1 (stereo unspecified) | 1.7% (inactive)
43 | CCOc1ccc2c(c1)C(c1ccc(C)cc1)=NNC(c1ccc(C)cc1)=N2 | -0.27% (inactive)
44 | CCOc1cccc(NC(=O)Cn2nc(-c3ccc4c(c3)OCCO4)ccc2=O)c1 | -3.83% (inactive)
45 | Cc1ccc(CS(=O)(=O)CCC(=O)NC2CC2)cc1 | 8.04% (inactive)
46 | CC1CCN(S(=O)(=O)c2ccc(S(=O)(=O)NCc3ccco3)cc2)CC1 | 6.18% (inactive)
